From PubChem BioAssay (NCATS)
“And” between values parts separate entries of the source, which are not always exact repeats. Identical values can stand only once. Results filed as inconclusive are left out. Some structures have more than one record in an assay (separate samples or runs), and their calls can disagree. The source made the active and inactive calls. Calls follow the shape of the full dose curve.

Assay: Cytotoxicity counterscreen for inhibitors of SARS-CoV-2 cell entry (AID 1645845); also: nearly all actives have a fitted effect of over 50% in size
Conditions: cell viability (SARS-CoV-2 entry assay cells); series mostly up to 57.1 µM; activity change, negative = cytotoxicity: at the top concentration
From the text: Assay Provider: Wei Zheng, Ph.D.
National Center for Advancing Translational Sciences, National Institute of Health, Rockville, MD.
SARS-CoV-2 spike protein, within the viral envelope, mediates viral attachment and infection of host cells. The SARS-CoV-2 spike protein specifically binds to the host receptor ACE2 (Angiotensin-converting enzyme 2). This interaction promotes endocytosis of the viral particle, additional events lead to viral-host cell membrane fusion and release of the viral contents, allowing viral replication.
While SARS-CoV-2 requires BSL-3 facilities for live virus work, pseudo-typed partices (PP) that incorporate SARS-CoV-2 spike proteins without replication elements could facilitate studies on viral entry mechanisms in a BSL-2 setting. This PP cell entry assay could also enable screening of small molecule compound libraries in BSL-2 setting to identify inhibitors of SARS-CoV-2 cell entry. To eliminate false positive compounds, ATP content cytotoxicity assay was screened in the same cell line.
SEQUENCE No. (e.g., 1, 2, 3, etc.); […] (e.g., Cells, Incubation, Reagent, etc.); VALUE and DESCRIPTION.
1. Cells. Seed 1500 HEK293-ACE2 cells (Expi293F with stable expression of human ACE2) in 2 uL/well media (DMEM, 10% FBS, 1x L-glutamine, 1x Pen/Strep, 1 ug/ml puromycin) in white 1536-well assay plates (Greiner #782073).
2. Incubation. Incubate at 37 C with 5% CO2 overnight (~16 h).
3. Compounds. Dispense 23 nL/well compounds in DMSO via pin transfer.
4. Incubation. Incubate for 1 h at 37C 5% CO2.
5. Reagent. Dispense 2 uL/well of media (DMEM, 10% FBS, 1x L-glutamine, 1x Pen/Strep, 1 ug/ml puromycin).
6. Incubation. Incubate at for 48h at 37C 5% CO2
7. Reagent. Dispense 4 uL/well of ATPLite 1step luminescence assay reagent (PerkinElmer #6016739).
8. Incubation. Incubate for 15 min at room temperature.
9. Detection. Read luminescence signal (Viewlux plate reader, PerkinElmer). Data was normalized with wells containing cells as 100%, and wells without cells (media only control) as 0%.
% is scaled to controls: 0 for no effect and ±100 for the full control effect; potency is read from the fitted curve at half-maximal effect.

SMILES | activity change, negative = cytotoxicity | outcome | Potency
COC(=O)[C@@H](N)CS | -7.95% (inactive) | – | –
Cc1ccccc1-n1nc(-c2c(-c3ccc(F)cc3)nn3c2NC[C@@H](CO)C3)ccc1=O | 4.66% (inactive) | – | –
Cc1nc(NC(=O)N2CCC[C@H]2C(N)=O)sc1-c1ccnc(C(C)(C)C(F)(F)F)c1 | -10.7% (inactive) | – | –
CCN(CC)C(=O)[C@]1(c2ccccc2)C[C@H]1CN | – | inactive | –
OC[C@H]1O[C@H](O[C@H]2[C@H](O)[C@@H](O)[C@H](O)O[C@@H]2CO)[C@H](O)[C@@H](O)[C@@H]1O | – | inactive | –
COCC1=C(C(=O)OC(C)OC(=O)OC(C)C)N2C(=O)[C@@H](NC(=O)/C(=N/OC)c3csc(N)n3)[C@H]2SC1 (stereo not given in full) | -2.39% (inactive) | – | –
NC1CCCN(c2c(/C=C3\SC(=O)NC3=O)cccc2-c2ccccc2)C1 (stereo not given) | – | inactive | –
O=C(O)c1cc(O)c2c(c1)[O][Bi][O]2 | – | inactive [at 0.702 µM] | –
Cn1c(=O)cc(N2CCCC(N)C2)n(Cc2ccccc2C#N)c1=O (stereo not given) | – | inactive | –
O1[As]2O[As]1O2 | -22.9% (inactive) | – | –
CC(=O)[O][Al][O]C(C)=O | – | inactive [at 11.3 µM] | –
CCC(=O)O[C@]1(C(=O)COC(C)=O)CC[C@H]2[C@@H]3C[C@H](C)C4=CC(=O)C=C[C@]4(C)[C@H]3[C@@H](O)C[C@@]21C | -18.9% (inactive) | – | –
C[C@H](NC(=O)CCC(F)(F)F)C(=O)N[C@@H]1C(=O)N(CCO)c2ncccc2-c2ccccc21 | – | inactive | –
O=C([O-])C[O-].[Pt+2] | – | – | inactive
[2H]C([2H])([2H])C(CCC[C@@H](C)[C@H]1CC[C@H]2/C(=C/C=C3\C[C@@H](O)C[C@H](O)C3=C)CCC[C@]12C)C([2H])([2H])[2H] | 4.15% (inactive) | – | –
O=c1c(-c2ccc(O)cc2)coc2cc(O[C@@H]3O[C@H](CO)[C@@H](O)[C@H](O)[C@H]3O)ccc12 | -1.35% (inactive) | – | –
CC[C@H]1OC(=O)C[C@@H](OC(C)=O)[C@H](C)[C@@H](O[C@@H]2O[C@H](C)[C@@H](O[C@H]3C[C@@](C)(O)[C@@H](OC(=O)CC(C)C)[C@H](C)O3)[C@H](N(C)C)[C@H]2O)[C@@H](CC=O)C[C@@H](C)C(=O)/C=C/C(C)=C/[C@@H]1CO[C@@H]1O[C@H](C)[C@@H](O)[C@@H](OC)[C@H]1OC | -7.01% (inactive) | – | –
Nc1cc(COc2c(Cl)cc(C[C@H](N)C(=O)O)cc2Cl)c2oc(-c3ccccc3)nc2c1 | – | inactive | –
CCOC(=O)[C@H](C)C[C@@H](Cc1ccc(-c2ccccc2)cc1)NC(=O)CCC(=O)O | 0.665% (inactive) | – | –
COCCNCc1ccc(-c2cc3nccc(Oc4ccc(NC(=O)C5(C(=O)Nc6ccc(F)cc6)CC5)cc4F)c3s2)nc1 | -3.89% (inactive) | – | –

SMILES | activity change, negative = cytotoxicity | outcome | Potency
COC(=O)N[C@H](C(=O)N1CC2(CC2)C[C@H]1c1ncc(-c2ccc3c(c2)C(F)(F)c2cc(-c4ccc5nc([C@@H]6[C@H]7CC[C@H](C7)N6C(=O)[C@@H](NC(=O)OC)C(C)C)[nH]c5c4)ccc2-3)[nH]1)C(C)C | 1.94% [at 27.1 µM] (inactive) | – | –
O=C(O)CC(O)CC(O)/C=C/c1c(C2CC2)nc2ccccc2c1-c1ccc(F)cc1 (stereo not given) | -6.83% (inactive) | – | –
O=C(O)[C@H](O)[C@@H](O)[C@H](O)[C@H](O)CO | -16.1% (inactive) | – | –
CCCCOC(=O)C(=O)Nc1cccc(-c2nn[nH]n2)c1 | – | inactive | –
CC(=O)O[C@@]12CO[C@@H]1C[C@H](O)[C@@]1(C)C(=O)[C@H](O)C3=C(C)[C@@H](O)C[C@@](O)([C@@H](OC(=O)c4ccccc4)[C@H]21)C3(C)C | – | inactive | –
CCOC(=O)CCC(=O)O[C@H]1[C@H](O[C@@H]2[C@@H](C)[C@H](O[C@H]3C[C@@](C)(OC)[C@@H](O)[C@H](C)O3)[C@@H](C)C(=O)O[C@H](CC)[C@@](C)(O)[C@H](O)[C@@H](C)C(=O)[C@H](C)CC2(C)O)O[C@H](C)C[C@@H]1N(C)C (stereo not given in full) | 3.93% (inactive) | – | –
CC1(COc2ccc(N3CCC(Oc4ccc(OC(F)(F)F)cc4)CC3)cc2)Cn2cc([N+](=O)[O-])nc2O1 (stereo not given) | 3.19% (inactive) | – | –
CN1C(=O)[C@@H](NC(=O)[C@H](CCC(F)(F)F)[C@H](CCC(F)(F)F)C(N)=O)N=C(c2ccccc2)c2ccccc21 | – | inactive | –
CCCCNc1ncc2c(-c3ccc(CN4CCN(C)CC4)cc3)cn(C3CCC(O)CC3)c2n1 (stereo not given) | – | – | inactive and 25.1 µM (active)
CC(C)NC(=O)N1CC[C@H](N=C2Nc3cc(F)ccc3N(CC(F)F)c3ccc(Cl)cc32)C1 | -6.46% [at 19 µM] (inactive) | – | –
CN(CC(=O)N1CCOCC1)Cc1c(Cl)cccc1NC(=O)c1ccccc1 | – | inactive | –
O=C(NOCCO)c1ccc2cncn2c1Nc1ccc(I)cc1F | – | inactive | –
COc1cc(N2CCC(N(C)C)CC2)ccc1Nc1ncc(Cl)c(Nc2ccccc2P(C)(C)=O)n1 | – | – | 15.8 µM (active)
CCCCC(=O)O | – | inactive | –
Cc1[nH]nc2ncc(C(=O)N3CCC[C@H]3c3ccc(Cl)cc3)cc12 | – | inactive | –
O=P(O)(O)OC(CO)CO | – | inactive | –
Cc1sc2c(c1C)C(c1ccc(Cl)cc1)=NC(CC(N)=O)c1nnc(C)n1-2 (stereo not given) | 1.1% (inactive) | – | –
CN(C)CCNC(=O)COc1c2cccc1Cc1cccc(c1OCC(=O)NCCN(C)C)Cc1cccc(c1OCC(=O)NCCN(C)C)Cc1cccc(c1OCC(=O)NCCN(C)C)C2 | -11.8% [at 11.3 µM] (inactive) | – | –
Cc1cc(C)cc(NC(=O)Cc2ccc(OC(C)(C)C(=O)O)cc2)c1 | -12.4% (inactive) | – | –
N#C[C@@H]1C[C@@H]2C[C@@H]2N1C(=O)[C@@H](N)C12CC3CC(CC(O)(C3)C1)C2 | – | inactive | –
